# Laboratory results published in PubChem BioAssay AID1259309 (ICCB-Longwood Screening Facility, Harvard Medical School, 2017).
# “And” between values parts separate entries of the source, which are not always exact repeats. Identical values can stand only once. Screen size: about 330,000 compounds; about 1,800 (0.55%) were called active. Rule as the data show it: active = growth inhibition above about 68%; inactive = the rest. The entries come from a sample that favours actives as a whole. Some structures have more than one record in an assay (separate samples or runs), and their calls can disagree.
# Assay: growth inhibition of ugtP-null S. aureus, primary screen, RN4220 ugtP deletion, OD600 (AID 1259309);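 also: plate controls were untreated wells for no effect and antibiotic for full effect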
# Details: 16 h, stronger effect = higher value
row,Compound,growth inhibition
1,Cn1cncc1C#Cc1c(-c2ccsc2)sc2ccccc12,89% (active)
2,O=C(CN1CCCCCC1)Nc1ccc(Br)cc1[N+](=O)[O-],5.98% (inactive)
3,CCN(CC(=O)Nc1ccc(OC)cc1)C(=O)CSCc1ccc(C)cc1,3.82% (inactive)
4,O=C(COc1ccccc1)NCC(=O)NN=C/C=C/c1ccccc1,2.76% (inactive)
5,Cc1nonc1NC(=O)CSc1nc2ccccc2cc1C#N,-7.53% (inactive)
6,OCCC1CC(O)C(O)[C@@]2(CCCc3ccccc3O2)O1 (some centres not stated),-2.74% (inactive) and 36.1% (inactive) and 95.4% (active)
7,Cc1ccc(OCC(=O)NNC(=S)NCc2ccccc2)cc1,-11.7% (inactive)
8,COc1ccc(N(CC(=O)NN=Cc2ccco2)S(=O)(=O)c2ccccc2)cc1Cl,2.1% (inactive)
9,COc1ccc(-c2cc(C3CCN(c4ncccc4[N+](=O)[O-])CC3)[nH]n2)cc1,100% (active)
10,OCCC1CC(O)C(O)[C@]2(Cc3ccccc3O2)O1 (some centres not stated),-11.4% (inactive) and -1.82% (inactive) and 6.13% (inactive)
11,Cc1cccc(NC(=O)c2ccc([N+](=O)[O-])o2)c1,21.9% (inactive)
12,S=C(Nc1ccccc1)Nc1ccc2ccccc2c1,-7.81% (inactive)
13,CCOC(=O)c1c(NC(=O)Cn2nc(C(F)(F)F)cc2C)sc2c1CCC2,2.33% (inactive)
14,CCCn1c(=O)c(-c2ccccc2)c(O)c2ccccc21,10.2% (inactive)
15,Cc1ccc(-c2nc(C#N)c(NCCCn3ccnc3)o2)cc1,-7.44% (inactive)
16,COC(=O)CC1c2cc(C(F)(F)F)ccc2S(=O)(=O)N1Cc1ccccc1OC (configuration not stated),4.2% (inactive)
17,Fc1cccc(C=NN=Cc2cccc(F)c2)c1,2.16% (inactive)
18,COc1ccc(OC)c(C(C)NC(=S)Nc2ccc(S(=O)(=O)Nc3ncccn3)cc2)c1 (configuration not stated),6.82% (inactive)
19,COc1ccc(Cl)cc1NC(=O)CN(C)C(=O)CNC(=O)C12CC3CC(CC(C3)C1)C2,-1.84% (inactive)
20,O=C(O)CS/C(=C\c1ccc(F)cc1)c1nc2ccccc2s1,-0.309% (inactive)
21,CNC(=S)NN=Cc1c(C(=O)OC)cnn1-c1ccc(F)cc1F,2.84% (inactive)
22,CCc1ccc(C=Nn2c(C)cc(C)c(C#N)c2=O)cc1,11.9% (inactive)
23,Cc1ccc(C(=O)NC(=S)Nc2ccccc2C)cc1,83.5% (active)

row,Compound,growth inhibition
1,Cc1cc(C)n(C(=O)C(C#N)=NNc2cc(Cl)cc(Cl)c2)n1,99.7% (active)
2,CCCOC(=O)Nc1sc2c(c1C(=O)OCC)CCC2,91.5% (active)
3,Cc1cc(C(=O)NN=C2CCCC(C)C2)n[nH]1 (configuration not stated),1.57% (inactive)
4,CC(=O)c1cccc(NC(=O)C2COc3ccccc3O2)c1 (configuration not stated),8.46% (inactive)
5,CCOC(=O)c1ccc(NC(=O)c2nc[nH]c2C(=O)NC(Cc2ccccc2)C(=O)OC(C)(C)C)cc1 (configuration not stated),-22.8% (inactive)
6,COc1ccc(C2C3=C(CCCC3=O)N(CC(=O)O)C3=C2C(=O)CCC3)cc1,7.87% (inactive)
7,CSCCC(NC(=O)c1ccc(Cl)cc1Cl)C(=O)NNC(=O)c1csc(N2CCOCC2)n1 (configuration not stated),6.67% (inactive)
8,FC(F)(F)c1cccc(NC(=S)Nc2cccc(Cl)c2)c1,93.1% (active)
9,Cc1ccsc1C=NNC(=O)c1ccncc1,-0.727% (inactive)
10,COc1ccc(S(=O)(=O)N2CCN(c3ncnc4c(-c5ccccc5)nsc34)CC2)cc1,5.08% (inactive)
11,O=C(NC1CC(=NO)c2cc3c(cc21)OCO3)C(F)(F)F (configuration not stated),3.72% (inactive)
12,Cn1c2ccccc2c2cc(C=NNC(=O)c3ccc(N)cc3)ccc21,-2.18% (inactive)
13,COc1ccc(OC)c(C=NNC(=O)c2ccc(-c3ccccc3)cc2)c1,1.81% (inactive)
14,CC(=NNC(=O)CSc1nc2ccccc2o1)c1cccc(O)c1,1.7% (inactive)
15,O=C(COC(=O)c1ccc([N+](=O)[O-])cc1Cl)NC(=O)c1ccccc1,-1.26% (inactive)
16,COc1ccc(C(C)=NNC(=O)c2cccc(S(=O)(=O)N3CCCC3)c2)c(O)c1,4.49% (inactive)
17,COc1ccc(C=CC2=CCN(Cc3ccc(OC)cc3)CC2)cc1,1.66% (inactive)
18,O=C(NN=Cc1ccsc1)c1cc(-c2cccs2)nc2ccccc12,-4.48% (inactive)
19,CCC(C)(C)c1ccc(OCC(=O)N(C)C)c(C(C)(C)CC)c1,93.1% (active)
20,COc1ccc(Cl)cc1NC(=O)CN(C)C(=O)c1cc2ccccc2cc1OC,-3.53% (inactive)
21,C=CCOc1ccc(C(O)=C2C(=O)C(=O)N(CCCOC)C2c2ccc(O)c(OC)c2)cc1 (configuration not stated),8.37% (inactive)
22,COc1ccc(-c2nc(N)ncc2-c2ccc(Cl)cc2)c(O)c1,-8.46% (inactive)
23,COc1cccc(C2C3=C(N=c4sc(=Cc5cccc(O)c5)c(=O)n42)c2ccccc2CC3)c1OC (configuration not stated),-7.58% (inactive)

row,Compound,growth inhibition
1,CC[C@@H](C)[C@@H]1CN([C@@H](C)CN2CCC[C@H]2CN2C(N)=NC[C@H]2C(C)C)C(=N)N1CCc1ccc(Cl)c(Cl)c1,100% (active)
2,COc1ccc2c(C)cc3nnnn3c2c1,3.97% (inactive)
3,CC(=O)Nc1ccc(C(=O)NN=CC2CC3C=CC2C3)cc1 (configuration not stated),9.12% (inactive)
4,O=C(NN=Cc1ccc(-c2ccc(Cl)c(Cl)c2)o1)C(=O)N1CCCC1,-5.08% (inactive)
5,Cn1ccc(=Nc2ccc(NC(=O)c3ccc(N=c4ccn(C)c5ccc([N+](=O)[O-])cc45)cc3)cc2)cc1,99.6% (active)
6,O=C(CNC(=O)c1ccco1)NN=Cc1ccc(O)cc1O,4.74% (inactive)
7,C[C@]12CCC3c4ccc(OC(=O)c5ccccc5)cc4CCC3C1CCC2O (some centres not stated),19.4% (inactive)
8,O=C(NC(Nc1nc2ccc([N+](=O)[O-])cc2s1)(C(F)(F)F)C(F)(F)F)c1ccccc1,100% (active)
9,O=c1c2ccccc2nc(/C=C/c2ccc(F)cc2)n1-c1ccccc1O,97.9% (active)
10,CC(Cc1ccccc1)=NNC(=O)CNC(=O)Cc1ccccc1,2.62% (inactive)
11,COc1ccc(CC(=O)NCC(=O)NN=Cc2ccc(C)o2)cc1,8.44% (inactive)
12,CCCCCCCCCCCCn1ccc(=N)cc1,101% (active)
13,COc1cc(NC=C2CC(=O)NC(C)=C2C#N)cc(OC)c1OC,-2.01% (inactive)
14,O=C(COC(=O)c1ccc(F)cc1)NCC1COc2ccccc2O1 (configuration not stated),-4.48% (inactive)
15,COc1c(N2CCN(C(=S)Nc3ccccc3F)C(C)C2)c(F)cc2c(=O)c(C(=O)O)cn(C3CC3)c12 (configuration not stated),100% (active)
16,CCOC(=O)COc1c(C=NO)cc(Cl)cc1OC,1.74% (inactive)
17,Clc1cc(-c2ccc(C=Nn3cnnc3)o2)ccc1Br,-3.77% (inactive)
18,CCOC(=O)C1=C(c2ccc(OC)cc2)C(=O)c2ccccc2C1=O,98.1% (active)
19,CC(=NOC(=O)c1ccc(F)cc1)c1sc(-c2ccccc2)nc1C,-1.32% (inactive)
20,CCc1nnc(NN=Cc2c(Cl)cccc2Cl)n1N,-4.51% (inactive)
21,CCOC(=O)CN1C(=O)NC(c2ccco2)C(C(C)=O)=C1C (configuration not stated),-0.836% (inactive)
22,COc1ccccc1C(=O)Nc1ccccc1C(=O)Nc1ccccc1,6.78% (inactive)
23,CCOc1ccc(-c2nnc3ccc(SC)nn23)cc1,0.868% (inactive)

row,Compound,growth inhibition
1,Cc1cc(C(=O)NNC(=S)Nc2ccccc2C)cs1,-0.4% (inactive)
2,Oc1ccccc1C=NNc1nccnc1Cl,0.00308% (inactive)
3,COc1cc(C=NNC(=S)NCCN2CCOCC2)ccc1O,11.5% (inactive)
4,CC1=CC(=C(C#N)c2nc3ccccc3s2)C=C(C)N1c1ccc(F)cc1F,3.53% (inactive)
5,Cc1ccc(C(=O)NCCN2C3=NCC(Cc4ccc(O)cc4)N3CC2Cc2ccc(O)cc2)cc1Br (configuration not stated),-5.82% (inactive)
6,CC(C)c1ccc2c(c1)c(SC(C)(C)C)c(CC(C)(C)C(=O)O)n2Cc1ccc(Cl)cc1,101% (active)
7,O=c1c2ccccc2nc(/C=C/c2ccco2)n1-c1ccccc1O,92% (active)
8,O=C(Nc1ccc2ccccc2c1)/C(=C/c1cccc(Br)c1)NC(=O)c1ccco1,-9.2% (inactive)
9,Cc1ccccc1NC(=S)NNC(=O)c1cccc(Br)c1,23.5% (inactive)
10,O=C(Cn1nc2ccccc2n1)NN=Cc1cc(Cl)cc([N+](=O)[O-])c1O,2.61% (inactive)
11,O=[N+]([O-])c1cc(C=NNC(=Nc2ccccn2)c2ccccn2)ccc1O,66.8% (inactive)
12,Oc1ccc(C=NNc2cccc3cccnc23)c(O)c1,3.39% (inactive)
13,COc1cccc(C=NNc2cc(-n3nc(C)cc3-c3ccccc3)ncn2)c1O,101% (active)
14,O=[N+]([O-])c1c(NCCO)cc(Sc2nc3ccccc3s2)c2nonc12,99.9% (active)
15,COc1ccc(C(=O)NN=Cc2ccc(OC)c(CN3CCCc4ccccc43)c2)cc1,-10.3% (inactive)
16,CCCn1c(=O)c(C(=O)Nc2cc(C)ccn2)c(O)c2ccccc21,11.7% (inactive)
17,Cc1ccc(OC(=O)c2cc3ccccc3o2)cc1,98% (active)
18,CC(=NNC(=O)CNC(=O)C1COc2ccccc2O1)c1ccc([N+](=O)[O-])cc1 (configuration not stated),0.446% (inactive)
19,CCOc1cc(C=NNC(=O)c2nnn(-c3nonc3N)c2C)ccc1OCc1cccc(F)c1,-21.1% (inactive)
20,CC(=O)NC(Cc1ccccc1)C(=O)NC1CCN(c2ncccc2[N+](=O)[O-])CC1 (configuration not stated),7.02% (inactive)
21,O=C(c1cccc([N+](=O)[O-])c1)N1CCN(Cc2ccccc2)CC1,9.07% (inactive)
22,O=C(CC1CC=CCC(Cc2ccc(F)cc2)C(=O)OCC(Cc2ccccc2)NC1=O)NC(CO)Cc1ccccc1 (configuration not stated),5.86% (inactive)
23,CCN(CC)c1ccc(C=NNC(=O)c2c[nH]c3ccccc23)cc1,-5.72% (inactive)
